The record followed here is the supplement of paper PMC6522484.

± gives the standard deviation of the averaged measurements.

In assay [1] the test system is DLD1. Kind of assay: cell viability (CellTiter-Glo) relative to plate median (fraction of plate median); higher = more viable cells. The settings on record: 5 µM; treatment time 24 h; reporter: 7TFP. The method in brief:
(§1)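 Two independent replicates were averaged for each reported value. Library compounds were applied at a final 5 µM for 24 h to colorectal cancer cell lines stably expressing lentiviral TCF/Wnt firefly luciferase reporters. Firefly luciferase or CellTiterGlo luminescence from each well was normalised to the plate median.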
On the technique in general: In ATP-based viability assays light output follows the ATP content of the culture.

In assay [2] the test system is HCT116. The description is as above. The settings on record: 5 µM; treatment time 24 h; reporter: TCF4/Wnt. A digest of the protocol: as §1
The subject of assay [3] is SW480. The assay is described as above. The settings on record: 5 µM; treatment time 24 h; reporter: 7TFP. The method in brief:
as §1

In assay [4] the test system is DLD1. Kind of assay: TCF/Wnt firefly luciferase reporter signal relative to plate median (fraction of plate median); higher = higher Wnt reporter signal. The settings on record: 5 µM; treatment time 24 h; reporter: 7TFP. A digest of the protocol: as §1
For orientation: A reporter such as luciferase makes a cellular process visible.

Assay [5] deals with SW480. Described as above. The settings on record: 5 µM; treatment time 24 h; reporter: 7TFP. The method in brief: as §1

On to `COc1cc2c(c(OC)c1OC)-c1ccc(OC)c(=O)cc1[C@@H](NC(C)=O)CC2`, for which the cell viability in assay [1] amounted to 1.1 ± 0.057; in assay [2], 0.636 ± 0.016; in assay [3] it was 1.22 ± 0.099. Also, the “TCF/Wnt firefly luciferase reporter signal” value in assay [4] came to 0.77 ± 0.22; in assay [5], 0.802 ± 0.13.

Turning to `CN1[C@@H]2CC[C@H]1C[C@@H](OC(c1ccccc1)c1ccccc1N)C2` (stereo not given in full), the cell viability in assay [1] turned out to be 0.982 ± 0.096; in assay [2], 0.954 ± 0.0085; in assay [3], 1.03 ± 0.028. The “TCF/Wnt firefly luciferase reporter signal” value in assay [4] is 0.999 ± 0.16; in assay [5], 0.8705 ± 0.0035.

For `O=C(O)CCC1NCC2CC1CN1CCCCC21` (stereo not given), the figures for the cell viability in assay [1], in assay [2] and in assay [3] were 0.999 ± 0.044, 1.08 ± 0.042 and 0.971 ± 0.023, respectively. In addition, the “TCF/Wnt firefly luciferase reporter signal” value was 1.27 ± 0.28 in assay [4] and 1.11 ± 0.078 in assay [5].

With `C[C@@H]1CC[C@H]2[C@@H](C)C(=O)O[C@@H]3O[C@@]4(C)CC[C@@H]1[C@]32OO4`, the cell viability amounted to 1.04 in assay [1], 1.09 ± 0.14 in assay [2] and 1.145 ± 0.0071 in assay [3]. Also, the “TCF/Wnt firefly luciferase reporter signal” value in assay [4] is 1 ± 0.023; in assay [5], 0.984 ± 0.066.

With `CO[C@H]1C[C@H](O[C@H]2CC[C@@]3(C)[C@H](CC[C@@H]4[C@@H]3CC[C@]3(C)[C@@H](C5=CC(=O)OC5)[C@@H](OC(C)=O)C[C@]43O)C2)O[C@@H](C)[C@@H]1O`, the cell viability was found to be 1.26 ± 0.028 in assay [1], 0.486 ± 0.31 in assay [2] and 1.31 ± 0.13 in assay [3]. The “TCF/Wnt firefly luciferase reporter signal” value in assay [4] was 0.123 ± 0.13; in assay [5], 0.171 ± 0.12.

In the case of `CCCCCCCCCCCCOC(=O)[C@H]1OC(=O)[C@H](O)[C@H]1C(=O)OO` [Cinatrin C1], the cell viability in assay [1] is 1.03 ± 0.11; in assay [2], 1.02 ± 0.033; in assay [3], 0.995 ± 0.035. For the same compound, the “TCF/Wnt firefly luciferase reporter signal” value in assay [4] is 0.905 ± 0.054; in assay [5], 0.977 ± 0.033.

Regarding `C[C@]12CC[C@H](O)C[C@@H]1CC[C@@H]1[C@@H]2CC[C@]2(C)C(=O)CC[C@@H]12`, the cell viability in assay [1] worked out at 0.956 ± 0.038; in assay [2], 0.9945 ± 0.0078; in assay [3] it was 1.01 ± 0.11. For the same compound, the entries for the “TCF/Wnt firefly luciferase reporter signal” value in assay [4] and in assay [5] were 1.075 ± 0.0071 and 1.01 ± 0.033, respectively.

Consider `C[C@@H]1C(=O)O[C@H]2[C@H]1CC[C@@]1(C)C=CC(=O)[C@@]3(C)O[C@@]213` [EPOXY (4,5alpha)-4,5-DIHYDROSANTONIN], for which the cell viability was found to be 0.995 ± 0.064 in assay [1], 1.17 ± 0.071 in assay [2] and 1 ± 0.023 in assay [3]. The entries for the “TCF/Wnt firefly luciferase reporter signal” value in assay [4] and in assay [5] were 0.966 ± 0.09 and 0.902 ± 0.042, respectively.

As for `N#C[C@H](O[C@@H]1O[C@H](CO[C@@H]2O[C@H](CO)[C@@H](O)[C@H](O)[C@H]2O)[C@@H](O)[C@H](O)[C@H]1O)c1ccccc1`, the cell viability in assay [1] was found to be 1.01 ± 0.09; in assay [2] it was 1.04 ± 0.089; in assay [3] it was 1.01 ± 0.042. In addition, the “TCF/Wnt firefly luciferase reporter signal” value was found to be 0.757 ± 0.0042 in assay [4] and 0.916 ± 0.071 in assay [5].

Turning to `O=[N+]([O-])O[C@H]1CO[C@H]2[C@@H]1OC[C@H]2O[N+](=O)[O-]`, the cell viability stood at 1 in assay [1], 1.07 ± 0.014 in assay [2] and 1.05 ± 0.028 in assay [3]. In addition, the “TCF/Wnt firefly luciferase reporter signal” value in assay [4] amounted to 1.02 ± 0.11; in assay [5], 1.11.

`CC[C@@]1(O)C[C@H](O[C@H]2C[C@H](N(C)C)[C@H](O)[C@H](C)O2)c2c(cc3c(c2O)C(=O)c2c(O)cccc2C3=O)[C@H]1C(=O)OC`: the cell viability was 1.07 ± 0.17 in assay [1], 0.9035 ± 0.0064 in assay [2] and 1.2 ± 0.12 in assay [3]. Further, the “TCF/Wnt firefly luciferase reporter signal” value in assay [4] was 1.4 ± 0.05; in assay [5] it was 0.842 ± 0.028.

Regarding `CCCCOC(=O)c1ccccc1C(=O)OCCCC`, the cell viability is 0.944 ± 0.044 in assay [1], 0.98 ± 0.013 in assay [2] and 0.96 ± 0.071 in assay [3]. The results for the “TCF/Wnt firefly luciferase reporter signal” value in assay [4] and in assay [5] were 0.847 ± 0.16 and 0.939 ± 0.03, respectively.

For the compound `O=P1(NCCCl)OCCCN1CCCl` (stereo not given), the cell viability is 1.03 ± 0.079 in assay [1], 0.996 ± 0.021 in assay [2] and 0.973 ± 0.053 in assay [3]. Further, the “TCF/Wnt firefly luciferase reporter signal” value in assay [4] came to 0.999 ± 0.28; in assay [5] it was 0.97 ± 0.086.
